In PubChem BioAssay (NCI) one finds growth data, which are given here for 40 compounds.

This is part of a sample that, as a whole, favours compounds with a hit. Of some 83,000 tested, about 20% had one in any assay.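 Single-concentration screen, 48 h exposure, 96-well plates. Endpoint: percent growth. Below 10 = active.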 Unmarked numbers belong to inactive results. Active and inactive are the calls of the source.

The assay relates to MDA-MB-468 breast. Description: NCI-60 one-dose screen, 48 h (100 = growth as untreated, 0 = no growth, -100 = all killed). Conditions: 10 µM unless noted.
As to `CCNC(=O)CCCCC(=O)c1c(C)[nH]c(/C=C2\N=C(c3ccc[nH]3)C=C2OC)c1C`, the growth was -22.7% (active).
As for `COc1ccccc1CNCCCCCCCCCCCCN1C(=O)c2ccc3c4c(ccc(c24)C1=O)C(=O)N(CCCCCCCCCCCCNCc1ccccc1OC)C3=O`, the growth was -8.04% (active).
Take `COc1cccc(Nc2nccc(Nc3ccc4[nH]ncc4c3)n2)c1`: the growth is -45.5% (active).
The value for `COC(=O)N[C@@H](C)CNc1nccc(-c2cn(C(C)C)nc2-c2cc(Cl)cc(NS(C)(=O)=O)c2F)n1` was 99.4%; that for `Cc1cc(=O)oc2cc(Oc3nc(-c4cccs4)cn4c(-c5cccs5)cnc34)ccc12` was 54.7%.
The value for `C=C(C)[C@@H]1CC[C@]2(C(=O)N3CCN(C)CC3)CC[C@]3(C)[C@H](CC[C@@H]4[C@@]5(C)C/C(=C/c6ccncc6)[C@H](O)C(C)(C)[C@@H]5CC[C@]43C)[C@@H]12` was -25.5% [100 µM] (active).
Turning to `CCN(CCN(C)C)C(=O)CNCc1cc(C(N)=O)ccn1`, the growth is 101%.
Turning to `Cc1cccc(Cl)c1NC(=O)c1cnc(Nc2cc(N3CCOCC3)cc(N3CCOCC3)c2)s1`, the growth was -8.47% (active).
As to `CCc1ccc(CNCC(O)c2ccccc2)cc1` (stereo not given), the growth was -1.1% (active).
In the case of `O=S(=O)(O)c1ccc(N=Nc2ccc(N=Nc3cccc4ccccc34)c(S(=O)(=O)O)c2)cc1`, the growth was 89.8%.
The figure for `COc1ccc(-c2nc3c(N)c(CO)c(C)nc3o2)cc1` is 67.5%; for `O=C(C[n+]1cccc2cc(Cl)ccc21)c1ccc2c(c1)CCCC2` it is 9.66% (active); for `COc1ccc([C@H]2[C@H](O)C(=O)N2c2cc(OC)c(OC)c(OC)c2)cc1Cl` it is 10.9%.
On to `CN(C)c1ccc(/C=C/c2nccc3ccccc23)cc1`, for which the growth is -1.08% (active).
The figure for `O=C1Cc2ccccc2C(=O)O1` is 112%.
The value for `CC(C)C1CCC(C)C(O)C1` (stereo not given) was 98.5%; that for `Cc1nnc(/N=C2\NC(=O)/C(=C/c3ccsc3)S2)s1` was 110%.
`C(=N\Nc1ccccn1)/c1ccccn1`: the growth is -38.7% (active).
In the case of `Cc1[nH]c2ccc(F)cc2c1CCNC(=O)C1CCN(C(=O)c2ccccc2)C1` (stereo not given), the growth was 86.8% [25 µM].
In the case of `C[C@@H](Oc1cc(-c2cnn(C3CC4(CNC4)C3)c2)cnc1N)c1c(Cl)ccc(F)c1Cl`, the growth is 20.5%.
The value for `COC(=O)[C@]1(C)CCC[C@]2(C)[C@H]3C[C@H]4C(C(C)C)=C[C@]3(CC[C@H]21)[C@@H]1C(=O)N(CCC#N)C(=O)[C@@H]14` was 86.9%; that for `CC(=O)N[C@H](C(=O)N[C@@H](CCCNC(=N)N)C(=O)N[C@@H](CCCCN)C(=O)N[C@@H](CCCNC(=N)N)C(=O)NC(C(=O)N[C@@H](CC(C)C)C(=O)N[C@@H](CCCNC(=N)N)C(=O)N[C@@]1(C)CCC/C=C\CCC[C@@](C)(C(=O)N[C@@H](CCCNC(=N)N)C(=O)N[C@@H](CCC(=O)O)C(=O)N[C@@H](CC(C)C)C(=O)N[C@H](C(=O)N[C@@H](CCC(=O)O)C(N)=O)C(C)C)NC(=O)[C@H](CCC(N)=O)NC(=O)[C@H](CC(C)C)NC(=O)[C@H](CC(C)C)NC1=O)[C@@H](C)O)C(C)C` (stereo not given in full) was 31.9%; that for `c1ccc2[nH]c(-c3ccc(-c4nccc5c4[nH]c4ccccc45)cc3)nc2c1` was 44.8%.
The value for `CC(=O)Nc1ncc(S(=O)(=O)c2ccc([N+](=O)[O-])cc2)s1` was 107%; that for `Cc1[nH]c2ccccc2c1C1=CC(=O)C=CC1=O` was 72%; that for `N#Cc1c(-c2ccccc2)cc(-c2ccccc2)n(CCCCC(=O)O)c1=O` was 89.1%.
Turning to `COc1ccc2c(c1)/C(=C\c1c[nH]c3ccc(F)cc13)C(=O)N2`, the growth was 2.93% (active).
For the compound `CCN1c2ccccc2C(Cl)(c2ccc(N(C)C)cc2)c2ccccc21`, the growth is 86.6%.
For `O=C(Nc1ccc2ncsc2c1)c1csc(Nc2ccc3[nH]ncc3c2)n1`, the growth is 35.6%.
The figure for `Nc1c(C(=O)Nc2ccccc2F)sc2nc3c(cc12)CCCC3` is 26.4%.
The figure for `COc1cc(-c2nc(-c3nc4ccc(Cl)cc4[nH]3)cc3c2[nH]c2ccccc23)cc(OC)c1OC` is 44.1%; for `C=C(C)[C@@H]1CC[C@]2(C(=O)NCCCCCN(CCC#N)CCC#N)CC[C@]3(C)[C@H](CC[C@@H]4[C@@]5(C)CCC(=O)C(C)(C)[C@@H]5CC[C@]43C)[C@@H]12` it is 103%.
For the compound `COc1ccc(C2CC(c3cccc(Nc4ccnc5cc(Cl)ccc45)c3)=NN2c2ccccc2)cc1` (stereo not given), the growth is 63.3%.
On to `c1ccc(Sc2ncnc3ccccc23)cc1`, for which the growth was 50.3%.
With `CC(=O)N1N=C(c2ccc(Cl)cc2)CC1c1sc(Cl)nc1Cl` (stereo not given), the growth was 74.9%.
The value for `CCCCCCN1CCN(Cc2ccc(N(CC)CC)cc2)C(=O)C1=O` was 22.9%; that for `COc1ccc(/C(C#N)=C/c2ccccc2OC)cc1` was -14% (active); that for `CCN(CC)c1ccc(C(=O)c2ccc(N(CC)CC)cc2)cc1` was -36% (active).
The figure for `COc1ccc(N)c(-c2cc3c(c4c2[nH]c2ccc(OC)cc24)CCCC3)c1` is 94.5%; for `COc1ccc(C=C2c3ccccc3-c3ccccc32)cc1` it is 41.3%.
